Source: PubChem BioAssay
Tg IFNy HTS: T. gondii growth inhibition with IFN-gamma, primary screen, cell-based | Toxoplasma gondii growth in IFN-gamma-treated host cells; stronger effect = lower value | activity change, negative = inhibition, % (test concentration not listed) | hit rate 3.8% among 69,000 | AID 1259416, 2018; in the data active means activity change below about -70%, passing the limit was not always enough;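 further: host cells are HeLa cells infected with Toxoplasma gondii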
Numbers without * were called inactive; i = inactive; ! = not active in a repeat. Many of the other results were omitted from the sample, so hits are more common in it than they were.

SMILES	Tg IFNy HTS
Cc1ccc(CN2CCc3nc(N4CCOCC4)nc(NC(C)C)c3C2)s1	-98*
Cc1ccc(CNC(=O)Cn2ncc3c(N4CCCC4)ncnc32)cc1	44
CCc1c(C)sc2c1CCN(Cc1nc(-c3ccc(C(C)C)cc3)oc1C)C2c1ccccc1 (configuration not stated)	-20
COc1ccc(C(=O)N2CCC3(CC2)Nc2ccccc2-n2cccc23)cc1	-11
C=CCN1CC2(CCN(C(=O)c3ccc[nH]3)CC2)OCC1=O	3
CC(C)(O)C#Cc1cccc(C(=O)NCc2csc(N)n2)c1	-53
CCOc1ccccc1NC(=O)C(=O)NCCc1csc(-c2ccc(Cl)cc2)n1	-51
CCS(=O)(=O)N1CCC2(CC1)COC(COc1ccccn1)C2 (configuration not stated)	-3
COCCC(=O)N1CCC(c2nc(C(=O)N3CCSCC3)c(C)o2)CC1	15
CN(C)Cc1cc(C2CCCN(C(=O)CC3(O)CCCCC3)C2)nn1C (configuration not stated)	4
COc1cc(-c2ncn(/C=C\C(=O)OC(C)C)n2)cc(C(F)(F)F)c1	-85*
COc1cc(OC)cc(C(=O)N2CCC3(CC2)Nc2cc(OC)ccc2-n2cccc23)c1	21
CC1=N[C@]2(CC[C@H]3CN(Cc4c(C)noc4C)C[C@H]32)C(=O)N1CC(C)C	-46
Cc1cc(Br)ccc1NC(=O)Cn1ncc2c(N3CCC(C)CC3)ncnc21	-48
CC(C)(C)NC[C@H](O)COc1ccccc1C1CCCC1	16
Cc1nc(C)c(C(=O)N2CCCC(c3ncncc3-c3ccncc3)C2)s1 (configuration not stated)	-12
CCCc1nc(N2CC(OCc3ccccc3)C2)c2cnn(C)c2n1	-54
CC(C)OCC(=O)Nc1cnn(CC(=O)Nc2ccc(F)cc2)c1	2
Cc1ccc(NC2=CC(=O)c3sc(C)nc3C2=O)cc1	-76*
Cc1ccc(NC(=O)CN2C(=O)CCc3cc(Br)ccc32)cc1F	18
Cc1oc(-c2ccc(OC(C)C)cc2)nc1CSc1nc2c(=O)[nH]cnc2n1-c1ccccc1	-69
CC(=O)N1CC(c2nc(C)cc(N3CCC[C@@H]3CO)n2)C1	6
COCCCNC(=O)c1ccccc1C(=O)Nc1cc(C(F)(F)F)cc(C(F)(F)F)c1	37
Fc1ccccc1CSc1nc(NCc2ccccc2)c2ccccc2n1	1
COc1ccc(NC(=O)CSc2nnc3c(C)cc4ccccc4n23)cc1	0
SMILES	Tg IFNy HTS
CCc1nc(Nc2ccc3c(c2)OCO3)c2nnn(Cc3ccccc3Cl)c2n1	-99*
CCN1C(=O)CCc2cc(NS(=O)(=O)c3ccc(C#N)cc3)ccc21	-102*
Cc1nc(-c2ccccc2)sc1CCNS(=O)(=O)c1ccc2c(c1)OCCO2	101
CC1CCCCN1C(=O)c1ncn2c1CN(CC1CC1)S(=O)(=O)c1ccccc1-2 (configuration not stated)	-32
Cc1ccc(-c2nc(Cn3nnc(C(=O)Nc4ccccc4)c3C)c(C)o2)cc1	1
Cc1ccc2cccc(NS(=O)(=O)c3cn(C)nc3C)c2n1	65
Cc1ccc(C2c3[nH]c4ccccc4c3CCN2C(=O)c2cccc(Cl)c2)cc1 (configuration not stated)	-89*
Cc1nc(-c2cccc(F)c2)sc1CCNC(=O)C(=O)Nc1ccccc1	41
Cn1nccc1-c1nc(NCc2ccccn2)ncc1-c1ccsc1	-93*
Cc1cc(C)c2c(=O)n(Cc3nc(-c4ccccc4)oc3C)c(=O)n(-c3ccccc3)c2n1	1
O=C(OCCOCCO)c1ccccc1Nc1cccc(C(F)(F)F)c1	39
COc1ccc(N2CCN(Cc3cnc[nH]3)C(C)C2)cc1 (configuration not stated)	6
c1ccc(COC2CCN(Cc3cnc(-c4ccco4)nc3)CC2)cc1	2
COc1ccc(CNC(=O)c2nc(N3CCOCC3)c3ccccc3n2)cc1	-4
CNC(=O)c1ccc(-c2nc(CN3CCN(S(=O)(=O)c4c(C)cc(C)cc4C)CC3)c(C)o2)cc1	-96*
Cc1ccc(CN2CCC(N3CCOCC3)CC2C(=O)O)o1 (configuration not stated)	15
C=CC(=O)Nc1ccc2ncnc(Nc3cccc(Br)c3)c2c1	-45
CC(C)N1CCNC(=O)C1CC(=O)NCCc1nc2ccc(Cl)cc2[nH]1 (configuration not stated)	8
O=C(Cn1ncc2c(N3CCOCC3)ncnc21)NCc1ccc(F)c(Cl)c1	-33
CC(C)(C)c1ccc(-c2nc3ccccc3[nH]2)cc1	-87*
Cc1ccc(CNC(=O)Cn2ncc3c(N4CCN(c5ccccn5)CC4)ncnc32)cc1	-97*
COCc1nnc(NC(=O)CCc2c(C)[nH]c3ccccc3c2=O)s1	17
CO[C@H]1CCN(C(=O)c2ccc3[nH]ccc3c2)[C@H]1Cc1cnn(C)c1	-3
COC(=O)C1=C(C)NC(C)=C(C(=O)OCCN(C)Cc2ccccc2)C1c1cccc([N+](=O)[O-])c1 (configuration not stated)	16
COc1ccc(-c2nc3sc4c(c3c(=O)[nH]2)CCCC4)cc1	-87*
SMILES	Tg IFNy HTS
O=C(Nc1ccc(-c2nc(-c3ccccc3)co2)cc1)Nc1cccc(C(F)(F)F)c1	-51
CN1CCn2c(-c3ccccc3)cnc2C12CCN(C(=O)c1cscn1)CC2	-37
O=C(Nc1cccc(Cl)c1)c1nc2c(s1)CCN(c1ncccn1)CC2	166
COc1ccc(CNC(=O)Cn2ncc3c(N4CCCCC4)ncnc32)cc1	-102*
CCn1c(-c2cc(NC(=O)c3cccnc3)n[nH]2)cc2c(OC)cccc21	-48
CC(=O)N1CCC(C(=O)NCc2ccccc2)(N(Cc2cccc(C)c2)C(=O)c2ccc(C)cc2)CC1	-52
Cn1cc(CN(Cc2ncc[nH]2)C2CC2)cn1	19
CN1CCN(C)C2(CCN(C(=O)c3cccc4c3NCCC4)CC2)C1	-2
CCCN1C(=O)CCc2cc(NC(=O)c3ccn(CC)n3)ccc21	96
CCN1C(=O)N(CCCc2cccnc2)C(=O)C12CCN(Cc1cc3ccccc3s1)CC2	-3
Fc1ccc(CN(Cc2ccncc2)Cc2cccc3c2OCO3)cc1	-82*
CNC(=O)CC1CC2(CCN(S(=O)(=O)c3cccs3)CC2)c2ccccc21 (configuration not stated)	-7
Cc1ccc(CN2CCC3(CC2)CC[C@]2(C(=O)N(C)C)CN(C)C[C@@H]32)o1	10
CN1C(=O)c2cc(NC(=O)c3ccc(C(F)(F)F)cc3)ccc2OC[C@H]2O[C@H](CC(=O)NCc3ccc4c(c3)OCO4)CC[C@@H]21	-75*
Cc1[nH]c2ccccc2c1CCNC(=O)c1cccs1	29
CCCC#Cc1ccc2c(c1)O[C@H](CN(C)Cc1ccccn1)[C@H](C)CN([C@@H](C)CO)S2(=O)=O	-94*
COc1ccc(C(=O)N2CCc3c([nH]c4ccccc34)C2c2ccc(F)cc2)cc1OC (configuration not stated)	-32
CCOc1ccccc1-c1nc(Cn2ccn3nc(-c4ccccc4)cc3c2=O)c(C)o1	204
Cc1cnn(Cc2nc(-c3ccc(NC(=O)c4ccccc4C(F)(F)F)cc3)oc2C)c1	-88*
